Test [1] in a line: StAR promoter reporter inhibitors, counter-screen for LRH-1 inverse agonist project, cell-based, luminescence, high throughput (AID 651611; in the data active means inhibition above about 28%). The conditions noted are these: StAR promoter luciferase reporter counterscreen, at 3.6 µM, stronger effect = higher value.
Test [2] has as its target Nuclear receptor subfamily 5 group A member 2 (Homo sapiens) (UniProt O00482). In words: LRH-1 (NR5A2) inverse agonists, retest, confirmation, cell-based, luminescence (AID 651613; in the data active means inhibition above about 42%;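 further: HEK293T cells co-transfected with LRH-1 and StAR promoter luciferase reporter; 0% = vehicle wells and 100% = parental cells lacking receptor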). The conditions noted are these: cell-based LRH-1 luciferase reporter, inverse agonism; at 3.6 µM; stronger effect = higher value. Background: In a reporter assay the amount or activity of a reporter protein is the signal.

In test [3] the target is Steroidogenic factor 1 (Homo sapiens) (UniProt Q13285). In words: SF1 (NR5A1) inverse agonists, counter-screen for LRH-1 inverse agonist project, cell-based, luminescence, high throughput (AID 651614).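 Further: cells cotransfected with StAR promoter reporter and SF1 expression vector; 0% = vehicle on cells with receptor and 100% = vehicle on cells lacking receptor.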 The conditions noted are these: cell-based SF1 luciferase reporter, at 3.6 µM, stronger effect = higher value. Background: A counterscreen serves to expose hits that act by an unwanted route or on another target.

Test [4] is described as follows: VP16 transactivation reporter inhibitors, counter-screen for LRH-1 inverse agonist project, cell-based, luminescence, high throughput (AID 651615; in the data active means inhibition above about 33%). The conditions noted are these: Gal4-VP16 luciferase reporter cells, at 3.6 µM, stronger effect = higher value.

Unmarked numbers belong to inactive results. Calls of active or inactive are those of the source. Unless noted, no stated cut-off is given here; in the data, active means inhibition above about 44%; inactive means the rest.

One may read the inhibition as the drop in the measured response relative to a control, in per cent.

Chain of Steroidogenic factor 1 (Homo sapiens) (Q13285 whole entry, looked up): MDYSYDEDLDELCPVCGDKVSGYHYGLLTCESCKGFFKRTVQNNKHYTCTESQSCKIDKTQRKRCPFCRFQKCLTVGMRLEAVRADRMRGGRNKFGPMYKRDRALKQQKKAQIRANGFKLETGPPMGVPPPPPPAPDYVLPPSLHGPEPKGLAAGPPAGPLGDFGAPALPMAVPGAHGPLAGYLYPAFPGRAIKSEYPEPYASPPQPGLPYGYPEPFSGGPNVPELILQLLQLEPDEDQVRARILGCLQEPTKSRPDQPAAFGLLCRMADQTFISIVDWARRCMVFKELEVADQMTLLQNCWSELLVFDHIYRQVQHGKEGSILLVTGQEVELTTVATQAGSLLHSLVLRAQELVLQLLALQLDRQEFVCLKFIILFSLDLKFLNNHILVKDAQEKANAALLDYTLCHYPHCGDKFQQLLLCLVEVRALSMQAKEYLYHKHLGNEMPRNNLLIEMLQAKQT
Chain of Nuclear receptor subfamily 5 group A member 2 (Homo sapiens) (O00482 whole entry, looked up): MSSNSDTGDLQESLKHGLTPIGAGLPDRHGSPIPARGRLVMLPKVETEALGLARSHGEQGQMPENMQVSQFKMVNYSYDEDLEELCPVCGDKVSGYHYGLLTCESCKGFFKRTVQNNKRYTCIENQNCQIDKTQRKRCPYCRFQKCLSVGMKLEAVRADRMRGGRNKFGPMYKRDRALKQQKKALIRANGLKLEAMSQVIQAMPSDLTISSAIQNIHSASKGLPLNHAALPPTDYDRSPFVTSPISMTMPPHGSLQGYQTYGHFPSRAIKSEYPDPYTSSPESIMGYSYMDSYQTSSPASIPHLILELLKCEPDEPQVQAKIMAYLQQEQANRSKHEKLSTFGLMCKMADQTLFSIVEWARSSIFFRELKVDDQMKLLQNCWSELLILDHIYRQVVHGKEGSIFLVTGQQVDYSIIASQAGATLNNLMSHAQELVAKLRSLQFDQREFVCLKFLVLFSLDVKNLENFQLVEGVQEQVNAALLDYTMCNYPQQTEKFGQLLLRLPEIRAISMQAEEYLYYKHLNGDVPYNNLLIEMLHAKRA

In the case of `c1csc(CCNc2ncnc3sc4c(c23)CCC4)c1`, the inhibition in test [1] is 10.5%; in test [2] it was 63.7% (active); in test [3], 60.7% (active); in test [4], 48.9% (active).

Regarding `CCOc1ccc(S(=O)(=O)NCc2ccncc2)cc1`, the inhibition in test [1] is 25.8%; in test [2] it was 61.1% (active); in test [3] it was 59.4% (active); in test [4], 51.8% (active).

With `Cc1[nH]c2ccccc2c1/C=N/Nc1ccc([N+](=O)[O-])cc1`, the inhibition in test [1] is -1.71%; in test [2] it was 55.8% (active); in test [3], 56.5% (active); in test [4] it was -3.15%.

`Cc1c(OCC(=O)NCCCN2CCOCC2)ccc2c(-c3ccccc3)cc(=O)oc12`: the inhibition in test [1] is 2.78%; in test [2] it was 37.8%; in test [3], 36.5%; in test [4], 5.76%.

For the compound `CCc1ccc2oc(C(=O)NCc3ccncc3)c(C)c2c1`, the inhibition in test [1] was -4.67%; in test [2], 53.2% (active); in test [3], 61% (active); in test [4] it was 6.18%.

The values above are taken from PubChem BioAssay.
